Screening results from PubChem BioAssay.
This is a sample that favours compounds with a hit; in the whole collection about 3.8% have one here.
MPTP inh: inhibitors of mitochondrial permeability transition pore; isolated mouse mitochondria, Ca2+ swelling absorbance, 30 min; inhibition, % at 10 µM; actives 1.4% (n = 360,000);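 active means inhibition of 50% or more, scaled per plate between neutral and stimulator controls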;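 further: 0% = DMSO wells given calcium and 100% = 1 mM EGTA wells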
aDG glyco up: increases alpha dystroglycan glycosylation. AID 624168. actives 0.22% (n = 360,000). Pro5-aDG cells, alpha-DG glycosylation AlphaScreen (IIH6); 0% Pro5, 100% B10-LARGE cell signal. activation, % at 10 µM;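 active means activation of at least 8% versus controls, or a plate z-score of at least 8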;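 further: Pro5 are CHO cells carrying HIG-tagged alpha-DG that lacks glycosylation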
FAS-TE inh: FAS thioesterase (human) inhibition; P49327; recombinant FAS-TE, OMFH fluorogenic substrate, fluorescence endpoint; inhibition, % at 15 µM; actives 0.67% (n = 360,000); AID 602261;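 active means compounds whose normalised, plate-corrected inhibition of enzyme fluorescence in the single-dose primary screen is 50% or more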;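 further: 0% = DMSO with enzyme and 100% = substrate without enzyme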
Cardio protect: protects H9c2 cardiomyocytes from peroxide injury | H2O2 injury protection, ATPLite, 2 h | AID 588492 | actives 0.63% (n = 360,000) | protection from H2O2 cell death, % at 20 µM;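 active means compounds giving at least 50% protection of heart cells from peroxide-induced death in the single-dose screen, raw or plate-pattern-corrected value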;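 further: 0% = DMSO wells with peroxide and 100% = DMSO wells without peroxide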
CR mimetic SO: caloric restriction mimetics inhibiting age-related superoxide in yeast; S. cerevisiae aged cells, superoxide DHE fluorescence; stronger effect = lower value; superoxide response (% of plate mean), % at 10 µM; actives 0.18% (n = 330,000); AID 2690;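 active means superoxide response under a set limit, about three screen SD below normal, cut at about 65% in these data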;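 further: yeast aged for seven days with compound at 30 °C before DHE staining; 100% = average MFI of all compound-treated wells on the plate with controls excluded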
Mot1-301 SUMO: inhibitors of SUMOylation pathway: yeast Mot1-301 growth rescue | actives 1% (n = 320,000) | S. cerevisiae Mot1-301 growth rescue, ATP luminescence, 38.5C; percent above DMSO median, 100 means doubled | growth rescue, % at 18.8 µM;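 active means every valid replicate shows activation above 250% relative to neutral control wells; inactive means the rest, any valid replicate at or below 250%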;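 further: OY570 slx delta 5 strain wells were the positive control but not used for scaling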
Yeast Mot1 SUMO: SUMO pathway inhibitors in yeast Mot1-301 growth; shares compounds with Mot1-301 SUMO; S. cerevisiae Mot1-301 galactose growth, ATP luminescence, 24 h; -100 = growth of slx-deleted rescue strain; growth activity, percent, % at 42 µM; 2,300 tested, under 10 active;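 active means Signal drops as the depositor expects, and the fitted half-maximal dose is no more than ten times the top valid tested dose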;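 further: more negative values mean stronger growth rescue toward the control strain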
FAS-TE conf: FAS thioesterase (human) inhibition, confirmation. recombinant FAS-TE, OMFH fluorogenic substrate, fluorescence. actives 45% (n = 2,300). AID 624325. shares compounds with FAS-TE inh. inhibition, % at 15 µM;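 active means compounds inhibiting the enzyme by at least 50% at 15 µM in any one of the replicates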;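 further: 0% = enzyme with DMSO only and 100% = wells lacking enzyme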
MPTP counter: mitochondrial membrane potential, counter-screen. shares compounds with MPTP inh. AID 624504. isolated mitochondria, Rhodamine 123 fluorescence. inhibition, % at 10 µM. actives 78% (n = 5,000); in the data active means inhibition above about 22%;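 further: 0% = DMSO vehicle and 100% = positive control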
aDG glyco conf: alpha-DG glycosylation activation, confirmation; shares compounds with aDG glyco up; Pro5-aDG cells, IIH6 AlphaLISA; scaled to LARGE-overexpressing B10 cells as 100%; activation, % at 10 µM (by protocol); actives 17% (n = 600); AID 651671;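 active means activation of at least 7% in one or more replicates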;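 further: cells exposed to compound for two days before detection; 0% = DMSO-treated Pro5 cells and 100% = DMSO-treated B10-LARGE cells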
Numbers without * were called inactive; . = no result given; + = active, no number; ! = a repeat was not active; [ ] = remark or other dose.

SMILES	MPTP inh	aDG glyco up	FAS-TE inh	Cardio protect	CR mimetic SO	Mot1-301 SUMO	FAS-TE conf	others
CCN(CC)c1ccc2cc(S(=O)(=O)c3ccc(Cl)cc3)c(=O)oc2c1	1.2	1.7	-17.8	-2.6	114.4	-2.0	.
Cc1ccc(-c2csc3ncn(CC(=O)N4CCOCC4)c(=O)c23)cc1	7.5	-0.3	-1.9	-0.7	102.9	361.7*	.	Yeast Mot1 SUMO=0.2
O=C(Nc1ccc(S(=O)(=O)N2CCCC2)cc1)N1c2ccccc2Sc2ccccc21	4.8	0.2	76.3*	-1.4	122.9	-18.6	28.8
O=c1c2ccccc2nc(SCc2ccc([N+](=O)[O-])cc2)n1CCCO	-0.5	-0.2	68.0*	-4.4	97.4	464.0*	49.9*	Yeast Mot1 SUMO=0.3
NC(=O)Cn1c(=O)n(CCC(=O)Nc2ccc(F)cc2)c(=O)c2sccc21	-2.4	-0.3	-8.2	8.8	108.0	-11.5	.
N#Cc1c(N)[nH]c(C(=O)c2ccccc2)c1-c1ccc(Cl)cc1	2.5	-0.4	66.7*	.	.	.	60.5*
CCCCn1c(N)c(N(CCOC)C(=O)c2ccc(S(=O)(=O)N3CCC(C)CC3)cc2)c(=O)[nH]c1=O	-0.8	0.2	-3.5	2.4	98.6	17.9	.
Cc1ccc(NC(=O)NNC(=O)Cn2nc(-c3ccccc3)c(-c3ccccc3)c(C#N)c2=O)cc1	0.8	-0.2	68.1*	-15.0	125.7	363.8*	57.6*	Yeast Mot1 SUMO=-0.4
CC(C)(C)N1C(=O)[C@H]2[C@@H](c3ccc(Br)cc3)N3C(=O)N(c4cccc(Cl)c4)C(=O)[C@@]3(Cc3ccccc3)[C@H]2C1=O	2.8	1.7	96.4*	3.7	91.0	47.6	6.1
O=C1Nc2ccccc2-n2nnnc2C1N1CCN(CCN2CCOCC2)CC1 (stereo not given)	-2.9	0.1	.	.	.	.	.
CCN(CC)C(=O)C1=C(C)N(Cc2ccccc2)C(=O)C(CC(=O)NCC2CCCCC2)C1 (stereo not given)	-2.0	0.2	-0.5	2.2	.	.	.
COc1ccc(-n2cnc3c(sc4nc(N5CCOCC5)c5c(c43)CCCC5)c2=O)cc1	-3.1	0.0	63.3*	-1.3	90.0	175.4	5.4
CCCN(C(=O)CSc1ncnc2sccc12)c1c(N)n(Cc2ccccc2)c(=O)[nH]c1=O	-1.0	-0.1	-3.1	6.7	100.3	-2.2	.
CC(C)(C)C(=O)c1c(N)[nH]c(C(=O)c2ccccc2)c1-c1ccc(Cl)cc1	2.2	0.1	6.4	.	.	.	.
COCC(C)n1c(-c2ccc3c(c2)NC(=O)CO3)csc1=Nc1ccc(OC(F)F)cc1 (stereo not given)	70.3*!	0.3	24.8	-27.3	106.9	531.8*	.	Yeast Mot1 SUMO=-0.3;MPTP counter=53.6*
CN(c1ccccc1)S(=O)(=O)c1ccc(NC(=O)c2ccc(-c3ccccc3)cc2)cc1	25.2	3.5	34.4	-11.9	91.6	-5.2	.
O=C(Nc1ccc(S(=O)(=O)N2CCCCC2)cc1)c1ccccc1Cl	0.3	0.0	4.9	-3.0	97.4	60.2	.
O=C(Nc1ccccc1C(=O)O)/C(=C/c1ccc(Cl)cc1Cl)NC(=O)c1ccco1	-0.5	0.0	-2.6	0.3	97.0	420.1	.
CC(CCc1ccco1)NC(=O)c1cccc2c1C(=O)N(C1CCCCC1)C2 (stereo not given)	4.6	-0.2	62.7*	4.9	102.1	-2.7	8.9
COc1cc(OC)cc(C(=O)O/N=C(\N)c2cccc(C)c2)c1	1.0	0.1	8.4	-7.9	71.2	-29.3	.
CCCCc1ccc(NC(=S)NCc2cccs2)cc1	84.3*	0.2	21.9	-20.3	101.2	572.8*	.	Yeast Mot1 SUMO=-1.1;MPTP counter=79.9*
COc1ccc2c(c1)OC[C@H]1[C@H]2N2C(=O)c3ccccc3NC(=O)[C@@]2(C)[C@H]1c1ccccc1	1.3	0.5	69.8*	0.7	93.8	639.6*	31.1	Yeast Mot1 SUMO=1.6
COC(=O)c1ccc(COC(=O)Cc2n[nH]c(=O)c3ccccc23)cc1	0.1	0.6	-0.6	38.6	90.2	-6.4	.
CCOC(=O)C1(C)CCCCN1C(=O)c1ccc(F)c(C)c1 (stereo not given)	-0.7	0.3	-2.8	-2.3	.	.	.
C=CCn1c(C)c(C(C)=O)c(N2CCN(C(c3ccccc3)c3ccccc3)CC2)nc1=S	5.8	0.8	58.4*	13.1	93.4	-7.5	-0.3
SMILES	MPTP inh	aDG glyco up	FAS-TE inh	Cardio protect	CR mimetic SO	Mot1-301 SUMO	FAS-TE conf	others
Cc1ccc(S(=O)(=O)NN=C2CCC(C(C)(C)C)CC2)cc1[N+](=O)[O-] (stereo not given)	11.0	-0.2	66.9*	0.6	89.7	50.5	46.8*
CN1CCN(CC(=O)N2c3ccccc3C(=O)Nc3cccnc32)CC1	.	.	.	.	106.2	+	.	Yeast Mot1 SUMO=0.1
Cc1cc(C)nc(NC(=O)c2ccc(C)c(C)c2)n1	-0.3	0.0	-5.4	5.5	97.4	10.3	.
OCC[C@@H]1C[C@H](O)[C@@H](O)[C@]2(CCc3ccccc3CO2)O1	-0.4	0.0	-14.3	-2.8	104.9	751.2*	.	Yeast Mot1 SUMO=-0.2
NC1=NC(=Nc2ccc(S(N)(=O)=O)cc2)c2ccccc21	0.7	0.0	-7.2	-1.4	108.0	419.0*	.	Yeast Mot1 SUMO=0.3[21 µM]
Cc1cc(C(=O)Nc2ccc(Nc3ccccc3)cc2)ccc1[N+](=O)[O-]	1.3	0.2	32.5	-12.3	91.2	-23.0	.
COc1ccc(NC(=O)CNC(=O)c2ccco2)cc1S(=O)(=O)Nc1cc(C)ccc1Br	-1.7	-0.3	6.8	3.9	87.4	-2.8	.
c1ccc(-c2nc(N3CCOCC3)c3ccccc3n2)nc1	-1.8	7.0*	-6.0	-2.3	108.5	480.5*	.	Yeast Mot1 SUMO=-1.0;aDG glyco conf=2.8
CC(C)C(NC(=O)C12CC3CC(CC(C3)C1)C2)C(=O)N/N=C/C1=C(N2CCOCC2)C(=C\c2cccc([N+](=O)[O-])c2)/CC1 (stereo not given)	-0.6	-0.2	63.6*	-3.6	110.3	-31.6	14.1
